# Source: PubChem BioAssay
# Hsp70 act = switches on Hsp70 transcription; AID 1203; activation, % at 10 µM; 200,000 compounds, 0.04% hits; HeLa Hsp70 promoter luciferase reporter, luminescence; scaled: vehicle 0, proteasome-inhibitor control 100%;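 active = activation above the mean across all tested compounds plus 3 SD, cutoff set per campaign, cut at about 5.5% in these data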;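 also: 100% = MG132 at 30 µM as the positive control and 0% = DMSO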
# S1P4 antag = human S1P4 receptor antagonism; inhibition, % at 4.98 µM; 220,000 compounds, 0.26% hits; S1P4-expressing cells, antagonist mode, reporter read-out; in the data active = inhibition above about 29%;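 also: 0% = wells stimulated with agonist and 100% = vehicle wells without agonist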
# S1P3 antag = blocks the human S1P3 receptor; AID 485; 170,000 compounds, 0.27% hits; Q99500; CHO S1P3 NFAT-BLA reporter, FRET fluorescence, antagonist mode; inhibition, % at 4.98 µM;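 active = inhibition above the plate cutoff, the mean inhibition of test wells on that plate plus 3 SD, cut at about 28% in these data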;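 also: cells challenged with S1P at its EC80 of 0.8 µM; blue over green emission ratio from cleaved BLA substrate after 4 h stimulation; 0% = S1P-stimulated wells and 100% = unstimulated DMSO-only wells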
# Target sequence (Q99500 whole entry, looked up): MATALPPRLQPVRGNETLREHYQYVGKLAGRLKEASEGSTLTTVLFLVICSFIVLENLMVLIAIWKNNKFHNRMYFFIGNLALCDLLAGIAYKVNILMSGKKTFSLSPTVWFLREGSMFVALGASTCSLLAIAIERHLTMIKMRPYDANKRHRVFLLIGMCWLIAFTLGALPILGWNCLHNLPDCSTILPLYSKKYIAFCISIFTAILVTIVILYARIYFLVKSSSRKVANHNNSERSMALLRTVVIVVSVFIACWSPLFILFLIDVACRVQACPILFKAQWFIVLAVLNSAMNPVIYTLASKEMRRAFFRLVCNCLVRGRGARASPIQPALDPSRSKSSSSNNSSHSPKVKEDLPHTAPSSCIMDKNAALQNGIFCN
# HSF1 inhib = HSF1 inhibition; NIH3T3-HGL HSE-luciferase, MG132-induced, luminescence 8 h; hits give low values; activity change, negative = inhibition, % at 7.5 µM (by protocol); 300,000 compounds, 0.77% hits; AID 2098;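 active = more than half of replicate wells show activity change below -50%, luminescence cut by over half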;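 also: luciferase reports HSF-1 transcriptional activity via heat shock element; 0% = median of DMSO wells and -100% = zero luminescence signal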
# HSF1 activator = increases HSF-1 driven luciferase reporter signal. NIH3T3-HGL HSF-1 luciferase reporter, MG132, 8 h; 100% = twice DMSO control signal. activation, % at 9 µM. 300,000 compounds, 1.7% hits;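 active = mean replicate activation of at least 50% with a set share of replicates each reaching 50%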;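 also: 0% = median of the neutral control wells and 100% = twice that signal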
# S1P4 agonist = activates the human S1P4 receptor. S1P4-expressing cell line, agonist reporter assay. activation, % at 4.98 µM. 220,000 compounds, 0.35% hits; in the data active = activation above about 11%;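 also: 0% = DMSO vehicle and 100% = reference agonist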
# * = called active by the depositor; / = not tested or not shown. This is a sample that favours compounds with a hit; in the whole collection about 2.9% have one here.
SMILES,Hsp70 act,S1P4 antag,S1P3 antag,HSF1 inhib,HSF1 activator,S1P4 agonist
CCOC(=O)n1c(SCC(N)=O)nc2ccccc21,0,-6,/,-65*,-73,2
CC1(C)CC(=O)C2=C(C1)OC(N)=C(C#N)C2C1CC=CCC1 (stereo not given),0,-12,-1,6,12,1
CC(C)c1ccc(-n2cnn(-c3ncccc3[N+](=O)[O-])c2=O)cc1,0,-18,-19,26,54*,0
CCOC(=O)C1CCN(C(=O)C2CCN(C(=O)c3ccc([N+](=O)[O-])cc3)CC2)CC1,/,/,/,-2,15,/
Cc1cccc(C)c1NC(=O)CSc1nnc(Cn2nnc(-c3ccccc3)n2)n1-c1ccccc1,0,8,-10,66,74*,-1
COC(=O)C1=C(C)N(CCCC(=O)O)C(=O)NC1c1ccc(C#N)cc1 (stereo not given),/,/,/,-66*,-74,/
COc1ccc(N(CC(=O)Nc2cccnc2)S(C)(=O)=O)cc1,0,-2,-12,-3,-6,-1
Cc1ccc(NC2(C(F)(F)F)N=C(c3ccccc3)NC2=O)nc1 (stereo not given),0,-3,0,1,18,-2
Cc1cccc(NC(=O)CSc2nnc(-c3ccco3)c(-c3ccco3)n2)c1,0,9,4,/,/,-1
O=C(COC(=O)c1cccc(O)c1)NCc1ccc2c(c1)OCO2,/,5,-2,-9,3,-1
COc1ccc2c(C)nc(Nc3nc(-c4ccccc4)cc(=O)[nH]3)nc2c1,/,3,9,65,95*,0
CCOc1ccc(NC(=O)CCN2C(=O)c3ccccc3C2=O)cc1,/,/,/,-7,-14,/
CC(=O)c1sc(NC(=O)c2ccco2)nc1-c1ccccc1,0,-9,-4,14,22,0
COc1ccc(S(=O)(=O)N2CN3CCN(C3)C2)cc1,/,/,/,-9,-3,/
CCSc1nnc(NC(=O)c2nc(S(=O)(=O)Cc3ccc(F)cc3)ncc2Cl)s1,/,/,/,-21,-39,/
O=c1c2ccccc2nnn1CSc1ncnc2ccccc12,0,0,30,78,112*,0
COc1ccc(C[C@H]2CN3C(=NC[C@H]3C)N2CCNC(=O)c2ccc(C)c(Br)c2)cc1,0,22,-8,-3,-12,0
Cc1ccnc(NC(=O)Cc2ccc(-c3ccccc3)cc2)c1,/,/,/,72,78*,/
Nc1cccc2c1C(=O)N(C(=O)/C=C/c1cccc(F)c1)C2=O,0,-5,-7,21,22,0
CCOc1ccc(NCc2cccn2-c2nnc(N3CCC(C(=O)NCCCN4CCCCC4)CC3)s2)cc1,/,/,/,-57*,-68,/
Cc1nn(-c2ccccc2)c(C)c1/C=N/NC(=O)CSc1nnc(-c2ccccc2)n1-c1ccc(Cl)cc1,0,-6,0,6,16,0
N#CC(C#N)=C1C=CC=CN1/C(=C\c1ccco1)C(=O)c1ccc(-c2ccccc2)cc1,4,69*,-29,/,/,-3
COc1cc(=O)n(C)c2c(O)cccc12,0,-16,-21,-1,18,1
COc1cccc(CCNC(=O)C2CCC(=O)N(C3CC3)C2)c1OC (stereo not given),/,/,/,21,59*,/
CCOC(=O)C1CCCN(C(=O)c2ccc(Cl)c(S(=O)(=O)N3CCCCC3)c2)C1 (stereo not given),0,-10,-12,24,79*,-1
SMILES,Hsp70 act,S1P4 antag,S1P3 antag,HSF1 inhib,HSF1 activator,S1P4 agonist
Cc1cccc(CSCCNC(=O)COc2ccc(Cl)cc2)c1,0,-17,6,-56*,-63,1
COc1ccc(CNC(=O)c2csc(Cc3ccccc3)n2)cc1,0,-3,/,7,18,-2
CSc1ccc(-c2nnn(Cc3ccccn3)n2)cc1,0,-2,10,45,77*,2
CCOC(=O)c1ccc(Nc2ncnc3ccccc23)cc1,0,-26,6,-26,-28,1
CC1CCCCN1C(=O)COC(=O)CNC(=O)c1ccc(Cl)cc1Cl (stereo not given),/,/,/,1,0,/
COc1ccc(OCC(=O)N2CCN(c3cccc(C(F)(F)F)c3)CC2)cc1,0,-5,3,-87*,-89,-1
Cc1cccc(N(C)C(=O)CCS(=O)(=O)c2cc3c(cc2Cl)NC(=O)CO3)c1,/,/,/,-3,-13,/
CC(NO)/C(=N\O)c1cccs1 (stereo not given),0,3,/,-51*,-57,0
COc1ccc(/C=C/C(=O)c2ccc(O)cc2)cc1COc1ccc(F)cc1,0,-6,/,59,83*,-3
COC(=O)c1ccc(COn2nnc3ccccc32)cc1,0,-20,2,41,59*,1
O=C(NCC1CCCO1)C(c1cccs1)N(C(=O)c1ccc(CN2CCOCC2)o1)c1ccc(Cl)cc1 (stereo not given),0,-14,-12,-2,-6,5
Cc1cccc(OCC(=O)O/N=C(\N)c2ccccn2)c1C,0,3,/,21,13,-1
Cc1cc(Cl)ccc1NC(=O)C1COc2ccccc2O1 (stereo not given),/,/,/,13,53*,/
CCOc1cc(/C=N/NC(=O)c2ccc3c(c2)OCCO3)cc(Br)c1O,/,/,/,-73*,-74,/
COc1ccc(/C(N)=N/OC(=O)c2ccco2)cc1,0,-24,4,-22,-10,1
Cc1cc(=O)oc2cc(NC(=O)c3ccccc3C(=O)O)ccc12,/,/,/,19,46,/
O=C(CSc1ccc(F)cc1)Nc1ccc(Br)cc1,0,-1,-6,47,102*,2
COc1ccc(N2CC(C(=O)NCc3nnnn3-c3ccc(C)c(C)c3)CC2=O)cc1 (stereo not given),/,/,/,-1,1,/
Cc1ccc(OCC(=O)N2CCCc3ccccc32)cc1,0,0,/,/,/,-2
COc1ccc(/C=c2\s/c(=C\C(=O)C(C)(C)C)[nH]c2=O)cc1O,/,-12,-9,45,64*,0
COc1cccc(C2CC(c3ccc(C)cc3)n3ncnc3N2)c1 (stereo not given),1,-8,/,-4,9,-2
c1ccc(-n2nnnc2Oc2ccc(-c3nnco3)cc2)cc1,0,-2,-14,-70*,-75,-1
Cc1cc(C)nc(SC(C(=O)O)c2ccccc2)n1 (stereo not given),0,-3,-14,-12,-11,0
COc1ccccc1NC(=S)N/N=C/c1cccc(C)c1,0,5,-4,9,30,-1
N#Cc1ccc(/C=N/NC(=O)c2cc(-c3cccs3)nc3ccccc23)cc1,0,-22,-4,31,60*,1
O=S1(=O)c2cccc3cccc(c23)N1Cc1nnc(-c2ccccc2Br)o1,0,-6,33,55,73*,0
COC(=O)CCCC1=CC2=CC(=O)C(C)(OC(=O)c3cccs3)C(=O)C2=CN1CCN1CCOCC1 (stereo not given),/,/,/,10,25,/
